From PubChem BioAssay
“And” between values parts separate entries of the source, which are not always exact repeats. Identical values can stand only once. Inconclusive results are not listed. The source made the active and inactive calls.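 The calls were made as follows, unless noted: active = compound that reduces growth-factor-driven endothelial tube area in a mixed cell culture, no cutoff stated; inactive = the rest.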

How the values were obtained:
[1] = stimulators of insulin release from INS-1E, primary screen, cell-based, 5 mM glucose, NPC library (AID 1117329;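 active = compound raises insulin release from rat beta cells at 5 mM glucose, no numeric limit stated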); conditions: rat INS-1E insulin secretion, at 10 µM, stronger effect = higher value
[2] = growth inhibition of GSK3B-pretreated HCT116 cells – cell-based, CellTiter-Glo, 0.2 to 20 µM (AID 1117336;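 active = compounds lowering colon cancer cell viability after pretreatment blocking the GSK3B kinase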); conditions: HCT116 viability after GSK3B inhibitor, at 20 µM, stronger effect = higher value
[3] = inhibition of endothelial tube formation, primary screen, imaging, VEGF stimulated, CD31 staining, tube area, NPC library (AID 1117340); conditions: VEGF-stimulated ADSC/ECFC co-culture, at 10 µM, stronger effect = higher value
[4] = glucagon-like peptide 1 release enhancers, primary assay, NCI-H716 cell line, NPC library (AID 1117341;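 active = compound raises GLP1 secretion from the human gut endocrine cells, with no numeric limit stated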); conditions: NCI-H716 cells, at 10 µM, stronger effect = higher value
[5] = HCT116 colon cancer cell growth inhibition, primary screen, CellTiter-Glo luminescence, NPC library (AID 1117342;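 active = compounds that lower survival of HCT116 colon cancer cells in the luminescence readout, no numeric limit stated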); conditions: at 20 µM (top of the series)
[6] = CellTiter-Glo luminescent readout of SW480 viability loss, NPC library primary (AID 1117343;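 active = compounds that lower viability of the colon cancer cells in the luminescence readout, with no numeric limit stated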); conditions: CellTiter-Glo luminescence; at 20 µM (top of the series)
[7] = decreased DLD-1 cellular survival, CellTiter-Glo luminescent readout, NPC compound collection, primary HTS (AID 1117346;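 active = compounds that lower survival of DLD-1 colon cancer cells in the luminescence readout, no cutoff given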); conditions: DLD-1 viability, CellTiter-Glo luminescence; at 20 µM (top of the series)
[8] = biological target: 6-phosphogluconate dehydrogenase, decarboxylating (Homo sapiens) (UniProt P52209); experiment: 6PGD enzyme inhibitors, primary screen, biochemical, human, recombinant enzyme, NADPH absorbance (AID 1159550;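 active = at least 20% inhibition of 6-phosphogluconate dehydrogenase activity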); conditions: recombinant 6PGD, NADPH absorbance 341 nm; at 10 µM; stronger effect = higher value
[9] = differential killing of epithelial or mesenchymal cells, primary screen, imaging, PC-3E GFP, TEM4-18 mCherry, co-culture (AID 1345086;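 active = compounds killing one labelled cell type while sparing the other, by normalised counts and ratio limits, not self-fluorescent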;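 as to all read-outs here: cells exposed to compound for 72 h before imaging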;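 as to red/green cell ratio (normalised): normalised mesenchymal count divided by normalised epithelial count so high means epithelial killing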); conditions: imaging cell counts, at 1 µM; for red/green cell ratio (normalised): actives lie on both sides, counts scaled to control wells, 1 = unselective
[10] = growth inhibition of DIPG glioma cells, dose response, cell-based, SU-DIPG-XIII, MIPE4.0, CellTiter-Glo, qHTS (AID 1347061; cut-off not given, nearly all actives have AC50 up to about 37 µM;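 also: cells exposed to compound for 48 hours before readout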); conditions: SU-DIPG-XIII viability, CellTiter-Glo ATP luminescence
[11] = growth inhibition of DIPG glioma cells, dose response, cell-based, JHH-DIPG-1, MIPE4.0, CellTiter-Glo, qHTS (AID 1347062; cut-off not given, nearly all actives have AC50 up to about 27 µM;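 as to AC50: cells exposed to compound for two days before readout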); conditions: JHH-DIPG-1 viability, CellTiter-Glo ATP luminescence
[12] = growth inhibition of DIPG glioma cells, dose response, cell-based, SU-DIPG-IV, MIPE4.0, CellTiter-Glo, qHTS (AID 1347063; cut-off not given, nearly all actives have AC50 up to about 30 µM;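 also: compound exposure lasted 48 hours before the viability readout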); conditions: SU-DIPG-IV viability, CellTiter-Glo ATP luminescence
[13] = growth inhibition of DIPG glioma cells, dose response, cell-based, SU-DIPG-XIII, MIPE5.0, CellTiter-Glo, qHTS (AID 1347064; cut-off not given, nearly all actives have AC50 up to about 23 µM;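 as to AC50: cells exposed to compound for 48 hours before the viability read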); conditions: SU-DIPG-XIII viability, CellTiter-Glo ATP luminescence
[14] = growth inhibition of DIPG glioma cells, dose response, cell-based, SU-DIPG-XVII, MIPE5.0, CellTiter-Glo, qHTS (AID 1347060; cut-off not given, nearly all actives have AC50 up to about 26 µM;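 as to AC50: cells exposed to compound for 48 hours before viability readout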); conditions: SU-DIPG-XVII viability, CellTiter-Glo ATP luminescence
[15] = modulation of C. elegans fzo-1 (AID 1259413; call rule not given here;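 also: fzo-1 mutant C. elegans worms in liquid wells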); conditions: C. elegans fzo-1 modulator screen, mean read-out; stronger effect = higher value
[16] = measured here: epithelial PC-3E GFP cell survival
[17] = measured here: mesenchymal TEM4-18 mCherry cell survival

Chain of 6-phosphogluconate dehydrogenase, decarboxylating (Homo sapiens) (P52209 whole entry, looked up): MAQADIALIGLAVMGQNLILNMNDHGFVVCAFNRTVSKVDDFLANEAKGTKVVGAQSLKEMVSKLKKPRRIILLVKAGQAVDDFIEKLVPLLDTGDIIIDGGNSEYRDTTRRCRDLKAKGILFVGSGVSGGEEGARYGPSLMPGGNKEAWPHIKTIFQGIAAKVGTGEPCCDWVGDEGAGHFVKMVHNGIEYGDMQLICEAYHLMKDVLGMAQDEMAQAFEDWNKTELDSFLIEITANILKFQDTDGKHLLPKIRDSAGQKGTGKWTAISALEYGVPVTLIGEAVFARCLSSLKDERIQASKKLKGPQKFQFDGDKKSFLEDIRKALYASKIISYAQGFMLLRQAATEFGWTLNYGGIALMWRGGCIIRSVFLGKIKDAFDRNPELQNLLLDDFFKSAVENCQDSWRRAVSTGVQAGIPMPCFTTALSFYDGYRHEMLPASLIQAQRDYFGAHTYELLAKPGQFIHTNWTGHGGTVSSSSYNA

O=c1oc2cc(O)ccc2s1
inactive: insulin secretion stimulation [1] 2.9% | viability decrease [2] -9.5% | tube area decrease [3] 11.8% | GLP1 secretion stimulation [4] -4.3% | inhibition of viability [5] -4.7% | viability decrease (inhibition) [7] 10.2% | inhibition [8] 11.7% | red/green cell ratio (normalised) [9] 0.91 and 0.99 | outcome [10] | outcome [11] | outcome [12] | outcome [13]
1.1 and 0.89: normalised cell number [9, 16]
1 and 0.88: normalised cell number [9, 17]
active: viability decrease (inhibition) [6] 3.7%

NC(=O)N/N=C/c1ccc([N+](=O)[O-])o1
active: viability decrease (inhibition) [6] 68.8%
0.62: normalised cell number [9, 17]
inactive: insulin secretion stimulation [1] -0.4% | viability decrease [2] 45.2% | tube area decrease [3] -17% | GLP1 secretion stimulation [4] -2.5% | inhibition of viability [5] 45.3% | viability decrease (inhibition) [7] -6.7% | inhibition [8] 5.85% | red/green cell ratio (normalised) [9] 1.13 | outcome [10]
0.55: normalised cell number [9, 16]

Nc1ncnc2c1ncn2[C@@H]1O[C@H](CO)[C@@H](O)[C@H]1O
0.94: normalised cell number [9, 17]
0.81: normalised cell number [9, 16]
active: AC50 [10] 18.7 µM | AC50 [11] 0.935 µM
inactive: insulin secretion stimulation [1] 2.7% | viability decrease [2] 41.9% | tube area decrease [3] 30.3% | GLP1 secretion stimulation [4] -0.1% | inhibition of viability [5] 33.7% | viability decrease (inhibition) [6] 27% | viability decrease (inhibition) [7] 19.1% | inhibition [8] 2.2% | red/green cell ratio (normalised) [9] 1.15

CC(C)(Sc1cc(C(C)(C)C)c(O)c(C(C)(C)C)c1)Sc1cc(C(C)(C)C)c(O)c(C(C)(C)C)c1
1.16: normalised cell number [9, 17]
1.14: normalised cell number [9, 16]
inactive: insulin secretion stimulation [1] 3.7% | viability decrease [2] -20.3% | tube area decrease [3] -25% | GLP1 secretion stimulation [4] 0.8% | inhibition of viability [5] 1.57% | viability decrease (inhibition) [6] 9.4% | viability decrease (inhibition) [7] 37.1% | inhibition [8] 6.05% | red/green cell ratio (normalised) [9] 1.01 | outcome [10] | outcome [11] | outcome [12]

CC/C(=C(/CC)c1ccc(O)cc1)c1ccc(O)cc1
1.1: normalised cell number [9, 16]
inactive: insulin secretion stimulation [1] 0.8% | tube area decrease [3] 20.8% | GLP1 secretion stimulation [4] 16.6% | inhibition [8] 8.9% | red/green cell ratio (normalised) [9] 1.15 | outcome [14] | outcome [11] | outcome [13]
active: viability decrease [2] 90.8% | inhibition of viability [5] 94.3% | viability decrease (inhibition) [6] 97.7% | viability decrease (inhibition) [7] 98.4%
1.27: normalised cell number [9, 17]

O=C(N[C@H](CO)[C@H](O)c1ccc([N+](=O)[O-])cc1)C(Cl)Cl
1.21: normalised cell number [9, 16]
inactive: insulin secretion stimulation [1] 1.8% | viability decrease [2] -11.1% | tube area decrease [3] 12.5% | GLP1 secretion stimulation [4] -4.2% | inhibition of viability [5] -1.7% | viability decrease (inhibition) [6] -0.7% | viability decrease (inhibition) [7] -7% | inhibition [8] 15.5% | red/green cell ratio (normalised) [9] 0.78 | outcome [11] | outcome [12]
0.95: normalised cell number [9, 17]

Cn1c(=O)c2c(ncn2CC(O)CO)n(C)c1=O (centres undefined)
inactive: insulin secretion stimulation [1] 1.1% | viability decrease [2] -2.9% | tube area decrease [3] -11.6% | GLP1 secretion stimulation [4] -0.3% | inhibition of viability [5] 7.4% | viability decrease (inhibition) [6] 12.3% | viability decrease (inhibition) [7] 5.3% | inhibition [8] -4.2% | red/green cell ratio (normalised) [9] 1.41 | outcome [10] | outcome [11] | outcome [12] | outcome [13]
1.1: normalised cell number [9, 17]
0.78: normalised cell number [9, 16]

Nc1ccc(S(=O)(=O)Nc2ccccn2)cc1
inactive: insulin secretion stimulation [1] -2.8% | viability decrease [2] -1.3% | tube area decrease [3] 7.9% | GLP1 secretion stimulation [4] -3.8% | inhibition of viability [5] -12% | viability decrease (inhibition) [6] 17.6% | viability decrease (inhibition) [7] -7.25% | inhibition [8] 4.06% | red/green cell ratio (normalised) [9] 1.49 | outcome [10] | outcome [11]
1.47: normalised cell number [9, 17]
0.99: normalised cell number [9, 16]

CN1CCN(C2=Nc3cc(F)ccc3Cc3ccccc32)CC1
inactive: insulin secretion stimulation [1] 3.3% | viability decrease [2] 12.5% | tube area decrease [3] 13% | GLP1 secretion stimulation [4] 8% | inhibition of viability [5] 37.7% | viability decrease (inhibition) [6] 26.9% | viability decrease (inhibition) [7] -2.4% | mean signal [15] 248

CO[C@@]12[C@H](COC(N)=O)C3=C(C(=O)C(C)=C(N)C3=O)N1C[C@@H]1N[C@@H]12
active: viability decrease [2] 106% | tube area decrease [3] 108% | inhibition of viability [5] 105% | viability decrease (inhibition) [6] 124% | viability decrease (inhibition) [7] 95.8% | AC50 [14] 0.417 µM | AC50 [11] 16.6 µM | AC50 [12] 0.469 µM | AC50 [13] 7.42 µM
inactive: insulin secretion stimulation [1] 0.2% | GLP1 secretion stimulation [4] 1.2% | inhibition [8] -2.77%

O=c1[nH]c(=O)n([C@H]2C[C@H](O)[C@@H](CO)O2)cc1F
active: viability decrease [2] 94.2% | tube area decrease [3] 87.8% | inhibition of viability [5] 102% | viability decrease (inhibition) [6] 93.2% | viability decrease (inhibition) [7] 69.5% | AC50 [10] 13.2 µM | AC50 [11] 1.48 µM
inactive: insulin secretion stimulation [1] -1.2% | GLP1 secretion stimulation [4] 2.8% | inhibition [8] -7.05%

CCCCC(=O)O[C@]1(C(=O)CO)[C@@H](C)C[C@H]2[C@@H]3CCC4=CC(=O)C=C[C@]4(C)[C@@]3(F)[C@@H](O)C[C@@]21C
inactive: insulin secretion stimulation [1] -4.4% | viability decrease [2] -106% | tube area decrease [3] 2.4% | GLP1 secretion stimulation [4] 8.1% | inhibition of viability [5] 12.9% | viability decrease (inhibition) [6] -0.4% | viability decrease (inhibition) [7] 11% | inhibition [8] -3.61% | outcome [14]

CC(=O)O[C@]1(C(C)=O)CC[C@H]2[C@@H]3C=C(Cl)C4=CC(=O)[C@@H]5C[C@@H]5[C@]4(C)[C@H]3CC[C@@]21C
active: AC50 [14] 23.5 µM | AC50 [11] 23.5 µM | AC50 [12] 9.35 µM
inactive: insulin secretion stimulation [1] -1.4% | viability decrease [2] 16% | tube area decrease [3] 10.1% | GLP1 secretion stimulation [4] 1.2% | inhibition of viability [5] 29.2% | viability decrease (inhibition) [6] 48.9% | viability decrease (inhibition) [7] -4.3% | inhibition [8] -7.53%
